Screening results deposited in PubChem BioAssay by Broad Institute.
An excerpt weighted towards active compounds, which were near 2.8% of everything screened.
Myc binder = binders of human c-Myc, primary screen, biochemical, small molecule microarray, anti-His fluorescence; Myc proto-oncogene protein (Homo sapiens), P01106; His-c-Myc binding; calls only; 17,000 compounds, 1.5% hits; AID 624141, 2012;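 active means spot fluorescence over background with P-value below 7% in all four replicate spots, showing protein binding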;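 further: score is binary with 100 for all four spots passing and 0 otherwise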
Target sequence (P01106 whole entry, looked up): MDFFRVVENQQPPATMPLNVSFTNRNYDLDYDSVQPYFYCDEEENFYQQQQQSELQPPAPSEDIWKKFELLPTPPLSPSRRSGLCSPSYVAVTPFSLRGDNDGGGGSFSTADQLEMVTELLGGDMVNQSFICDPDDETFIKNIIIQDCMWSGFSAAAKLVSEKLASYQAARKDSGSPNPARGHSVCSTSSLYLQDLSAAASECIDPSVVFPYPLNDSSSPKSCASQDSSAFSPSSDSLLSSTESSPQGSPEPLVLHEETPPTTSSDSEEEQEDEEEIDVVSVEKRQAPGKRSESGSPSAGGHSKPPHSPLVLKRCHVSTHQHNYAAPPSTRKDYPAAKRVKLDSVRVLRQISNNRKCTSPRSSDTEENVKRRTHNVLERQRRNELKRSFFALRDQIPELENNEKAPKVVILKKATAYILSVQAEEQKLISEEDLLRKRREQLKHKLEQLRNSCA
mut p53 react = mutant p53 pathway re-activators, primary screen, cell-based, SW480, luciferase, single point, HTS; SW480 PUMA-promoter luciferase, p53 mutant reactivation; activation, % at 9.98 µM; 28,000 compounds, 1.5% hits; AID 624151, 2012; in the data active means activation above about 52%
STAT3 SMM = STAT3 binders, primary screen, biochemical, small molecule microarray, single point, set 2; Signal transducer and activator of transcription 3 (Homo sapiens), P40763; His-STAT3 binding, anti-His fluorescence; calls only; 17,000 compounds, 0.2% hits; AID 624138, 2012;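 active means compounds whose four printed spots each show fluorescence over background unusually high for their array block, chance value under 7%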
mut p53 SMM = binders of human mutant p53, primary screen, biochemical, small molecule microarray, anti-GST fluorescence. mutant tumor protein p53 (GST-tagged), Homo sapiens. small molecule microarray binding. calls only. 17,000 compounds, 0.4% hits;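 active means compounds whose four printed spots each glow above background more than chance allows, each with a p-value under 7%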
NFkB binder = binders of NF-kB p50 subunit, primary screen, biochemical, small molecule microarray, anti-His fluorescence | 17,000 compounds, 1.3% hits | AID 624139, 2012 | anti-His fluorescence binding | Nuclear factor NF-kappa-B p105 subunit (Homo sapiens), P19838 | calls only;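 active means spot fluorescence over background significantly raised, with a chance value under 7% in all four replicate spots of the compound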;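 further: probe protein is his-tagged human p50 processed subunit at 1 µg/ml; raw spot fluorescence signals with no normalization applied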
* = called active by the depositor; i = inactive; / = no result shown; + = active, no number.

SMILES	Myc binder	mut p53 react	STAT3 SMM	mut p53 SMM	NFkB binder
CC1OC(O[C@H]2CC[C@@]3(C)C(CC[C@]4(C)C3CC=C3C5CC(C)(C)CC[C@]5(C(=O)OC5OC(CO)C(OC6OC(CO)C(O)C(O)C6O)C(O)C5O)CC[C@]34C)C2(C)C)C(O)C(O)C1OC1OCC(O)(COC2OCC(O)C(OC3OCC(OC4OCC(O)(CO)C4O)C(O)C3O)C2O)C1O (stereo not given in full)	i	6	i	i	i
C[C@@H]1CCCCO[C@H](CN(C)C(=O)CCC(F)(F)F)[C@@H](C)CN([C@@H](C)CO)C(=O)c2cc(NS(C)(=O)=O)ccc2O1	i	-2	i	i	i
O=C(CN1C(=O)c2ccccc2C1=O)Nc1ccc(-c2nc3ccccc3o2)cc1	/	28	/	/	/
COc1cc(C(c2c[nH]c3ccccc23)c2c[nH]c3ccccc23)c(O)c([N+](=O)[O-])c1	/	-20	/	/	/
Cc1ccc(NC(=O)COc2ccc(Cl)cc2)c([N+](=O)[O-])c1	/	95*	/	/	/
CCc1ccc(OCC(=O)Nc2cccnc2)c(Br)c1	/	96*	/	/	/
c1ccc2c(c1)OCC(c1nnc3sc(-c4ccncc4)nn13)O2 (stereo not given)	/	4	/	/	/
COc1ccccc1-c1cc(=O)c2ccccc2o1	i	138*	i	i	i
Cc1cc(C)c(NC(=O)CN(c2ccc(Br)cc2)S(C)(=O)=O)c(C)c1	/	4	/	/	/
C[C@@H]1CN([C@@H](C)CO)C(=O)c2cc(NS(C)(=O)=O)ccc2O[C@@H](C)CCCCO[C@@H]1CN(C)C(=O)CCC(F)(F)F	+	5	i	i	i
c1csc(-c2nn3c(C4COc5ccccc5O4)nnc3s2)c1 (stereo not given)	/	68*	/	/	/
C[C@@H]1CN([C@@H](C)CO)C(=O)c2cc(NC(=O)CCC(F)(F)F)ccc2O[C@@H](C)CCCCO[C@@H]1CN(C)C(=O)CCC(F)(F)F	+	-7	i	i	+
CC1CC[C@@]2(OC1)O[C@H]1CC3C4CC=C5C[C@@H](O[C@@H]6O[C@H](CO)[C@@H](O)[C@H](O)[C@H]6O)CC[C@]5(C)C4CC[C@]3(C)[C@@]1(O)[C@@H]2C (stereo not given in full)	i	12	i	i	+
O=C(CSc1ncccc1C(=O)O)c1cccc([N+](=O)[O-])c1	+	-3	i	i	i
COc1cc2c(cc1OC)CN(C(=O)[C@@H]1[C@H]3C(=O)O[C@H](c4ccccc4)[C@H](c4ccccc4)N3[C@H](c3ccc(OCCO)cc3)[C@@]13C(=O)Nc1ccc(C#CC4(O)CCCCCC4)cc13)CC2	i	/	i	i	+
CC1CCc2c(sc3nc(SC(C)C(=O)Nc4ccccc4)nc(N)c23)C1 (stereo not given)	i	118*	i	i	i
CC(Sc1ncnc2sc3c(c12)CCCC3)C(=O)Nc1ccc(Br)cc1 (stereo not given)	i	-19	i	i	i
O=C1O[C@@H](c2ccccc2)[C@@H](c2ccccc2)N2[C@@H](c3ccc(OCCO)cc3)[C@]3(C(=O)Nc4ccc(C#CC5=CCCCC5)cc43)[C@@H](C(=O)N3CCCCCCC3)[C@H]12	i	/	+	+	i
COc1cc2c(cc1OC)CN(C(=O)[C@H]1[C@@H]3C(=O)O[C@@H](c4ccccc4)[C@@H](c4ccccc4)N3[C@@H](c3ccccc3OCCO)[C@]13C(=O)Nc1ccc(C#CC4=CCCCC4)cc13)CC2	i	/	i	i	+
Cc1nn(-c2ccccc2)nc1-c1nnc(-c2ccc(Cl)c(Cl)c2)o1	/	-12	/	/	/
C[C@@H]1CN([C@@H](C)CO)C(=O)c2cc(NC(=O)Cc3ccccc3)ccc2O[C@@H](C)CCCCO[C@@H]1CN(C)C(=O)CCC(F)(F)F	i	3	i	i	i
O=C(O)C1C2C=CC(C2)C1C(=O)N1CCc2c([nH]c3ccccc23)C1C(F)(F)F (stereo not given)	/	1	/	/	/
COc1ccccc1-n1c(CN2C(=O)c3ccccc3C2=O)nc2ccccc2c1=O	i	-12	i	i	i
O=C(Nc1sc2c(c1C(=O)NCc1ccco1)CCCC2)c1sc2ccccc2c1Cl	/	-47	/	/	/
O=C(NCc1ccco1)c1cccc(S(=O)(=O)N2CCCCCC2)c1	i	2	i	i	i
SMILES	Myc binder	mut p53 react	STAT3 SMM	mut p53 SMM	NFkB binder
CC(C)NC(=O)N(C)C[C@H]1OCCCC[C@@H](C)Oc2ccc(NC(=O)CCC(F)(F)F)cc2C(=O)N([C@H](C)CO)C[C@@H]1C	i	3	i	i	i
O=C(c1ccco1)n1nc(-c2ccc(Cl)cc2)nc1NCc1ccco1	/	44	/	/	/
COC(=O)C(CC#Cc1ccc2c(c1)[C@]1(C(=O)N2)[C@H](C(=O)N2CCCCCCC2)[C@H]2C(=O)O[C@H](c3ccccc3)[C@H](c3ccccc3)N2[C@@H]1c1ccccc1OCCO)C(=O)OC	i	/	i	i	+
CC(Oc1ccccc1F)C(=O)Nc1ccccc1[N+](=O)[O-] (stereo not given)	/	57*	/	/	/
C=CC(C)(O)CC/C=C(\C)C(=O)OC1C(CO)OC(OC2OC=CC3(O)C(OC(=O)C4=COC(OC5OC(CO)C(O)C(O)C5O)C5C(C)CCC45)C4OC4(C)C23)C(O)C1O (stereo not given)	i	-1	i	i	i
N#Cc1c(NC(=O)CSc2n[nH]c(-c3ccc(Cl)cc3)n2)sc2c1CCCC2	i	-4	i	i	i
C[C@@H]1CCCCO[C@H](CN(C)C(=O)CCC(F)(F)F)[C@H](C)CN([C@@H](C)CO)C(=O)c2cc(NC(=O)Cc3ccccc3)ccc2O1	+	-9	i	i	+
O=C(Cn1nnc(-c2ccccc2)n1)Nc1ccccc1C(=O)O	/	1	/	/	/
COc1ccc(NC(=O)CSc2ncnc3scc(-c4ccccc4)c23)c([N+](=O)[O-])c1	/	-6	/	/	/
COc1ccc(Cn2c3ccc(Br)cc3c3nc4ccccc4nc32)cc1OC	+	7	i	i	i
COc1ccc(S(=O)(=O)N(C)CC(N)=O)cc1	/	-9	/	/	/
Cc1sc2c(c1C)-c1nc(SCC(=O)C(C)(C)C)ncc1S(=O)(=O)N2C	/	16	/	/	/
COCCOC(=O)N1C(=O)[C@@]2(c3ccccc31)[C@H](C(=O)N1CCN(c3ncccn3)CC1)[C@H]1C(=O)O[C@H](c3ccccc3)[C@H](c3ccccc3)N1[C@@H]2c1ccc(OCCO)cc1	i	/	i	i	i
CCOC(=O)c1c(NC(=O)c2cc(-c3cccnc3)nc3c(C)cc(C)cc23)sc(C(C)=O)c1C	/	4	/	/	/
COc1ccc(OC)c(NC(=O)Nc2cccc(Cn3cccn3)c2)c1	/	12	/	/	/
COc1ccc(OC)c(/C=C/C(=O)O)c1	i	1	i	i	i
CC(C)(C)c1ccc(OCC(=O)NCc2ccco2)c(Br)c1	/	88*	/	/	/
COC(=O)C(C)Sc1ncnc2scc(-c3ccc(Cl)cc3)c12 (stereo not given)	i	-1	i	i	i
N#Cc1ccc(-c2cccs2)nc1SCC(=O)Nc1sc2c(c1C#N)CCCC2	+	6	i	i	i
C/C=C/C/C=C/CCC(=O)[C@H]1O[C@H]1C(N)=O	i	29	i	i	+
